Rows were chosen to be rich in hits. Some 4.8% of all compounds tested hit in one or more screens of this group.
MPTP inh: permeability transition pore inhibition; isolated mouse mitochondria, Ca2+ swelling absorbance, 30 min; inhibition, % at 10 µM; actives 1.4% (n = 360,000);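 active means inhibition of 50% or more, scaled per plate between neutral and stimulator controls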;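 further: 0% = DMSO wells given calcium and 100% = 1 mM EGTA wells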
Mdm2 MdmX PPI: human Mdm2/MdmX binding inhibition. O15151+Q00987. SaOS-2 split-luciferase Mdm2/MdmX complementation, luminescence. inhibition, % at 8 µM. actives 3% (n = 330,000). AID 485346;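 active means inhibition of at least 50% at 8 µM in the primary screen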
Target sequence (O15151 whole entry, looked up): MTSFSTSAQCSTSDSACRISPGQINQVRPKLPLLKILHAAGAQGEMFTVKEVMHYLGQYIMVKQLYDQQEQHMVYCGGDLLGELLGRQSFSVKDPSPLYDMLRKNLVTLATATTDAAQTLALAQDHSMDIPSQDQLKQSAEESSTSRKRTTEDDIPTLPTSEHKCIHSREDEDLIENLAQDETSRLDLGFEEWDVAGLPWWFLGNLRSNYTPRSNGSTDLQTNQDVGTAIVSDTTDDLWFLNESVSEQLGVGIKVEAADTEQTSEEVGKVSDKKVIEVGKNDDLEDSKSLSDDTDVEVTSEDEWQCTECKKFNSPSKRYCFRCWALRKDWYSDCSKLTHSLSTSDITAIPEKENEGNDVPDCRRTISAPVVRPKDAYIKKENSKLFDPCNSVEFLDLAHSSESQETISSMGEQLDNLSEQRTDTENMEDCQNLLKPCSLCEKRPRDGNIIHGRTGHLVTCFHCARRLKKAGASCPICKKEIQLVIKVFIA
Target sequence (Q00987 whole entry, looked up): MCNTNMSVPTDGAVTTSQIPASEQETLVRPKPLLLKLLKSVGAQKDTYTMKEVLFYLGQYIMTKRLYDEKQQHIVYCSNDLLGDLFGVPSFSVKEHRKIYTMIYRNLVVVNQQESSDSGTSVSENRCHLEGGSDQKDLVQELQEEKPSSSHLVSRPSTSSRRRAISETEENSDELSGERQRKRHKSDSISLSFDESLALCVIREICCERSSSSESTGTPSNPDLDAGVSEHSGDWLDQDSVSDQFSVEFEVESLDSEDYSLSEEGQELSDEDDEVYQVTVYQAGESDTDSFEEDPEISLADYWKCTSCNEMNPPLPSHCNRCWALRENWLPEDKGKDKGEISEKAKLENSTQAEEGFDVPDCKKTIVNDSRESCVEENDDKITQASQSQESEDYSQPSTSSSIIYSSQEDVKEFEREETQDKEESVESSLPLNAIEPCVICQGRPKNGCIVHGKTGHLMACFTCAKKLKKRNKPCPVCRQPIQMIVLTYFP
Beta apoptosis: beta cell apoptosis inhibition; INS-1E cytokine-induced death, ATP luminescence, 48 h; percent of positive-control rescue, neutral wells zero; protection from apoptosis, % (concentration not given with the values); actives 0.8% (n = 300,000); AID 435005;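 active means Every replicate reaches about 75%, or at least half do and their mean reaches it too, limit read from the data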;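 further: 0% = cytokine-treated negative control wells and 100% = positive control rescue; higher means more ATP so stronger rescue from cytokine killing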
CSC inhib: blocks cancer stem cells. cancer stem cell-like cells viability, luminescence. inhibition, % at 7.5 µM. actives 1.1% (n = 300,000); in the data active means inhibition above about 75%; tested in HMLE shEcad cells
Calb FLC: affects C. albicans growth with fluconazole; C. albicans CaCi-2 (fluconazole-resistant clinical isolate) + fluconazole, Alamar Blue growth, 48 h; growth inhibition, % (concentration not given with the values); actives 0.57% (n = 300,000);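 active means growth inhibition above about 58% in most replicates, limit read from the data, passing the limit was not always enough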;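 further: all wells also contain fluconazole at 8 µg/ml as a sub-toxic cotreatment; 0% = median of DMSO wells and 100% = median of geldanamycin control wells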
Mdm2 MdmX conf: confirmation of human Mdm2/MdmX interaction inhibitors; Mdm2-MdmX binding, luminescent assay; inhibition, % at 8 µM; shares compounds with Mdm2 MdmX PPI; actives 55% (n = 10,000); in the data active means inhibition above about 40%
FLuc counter: counter-screen for Mdm2/MdmX inhibitors: full-length luciferase; shares compounds with Mdm2 MdmX PPI; SaOS-2 full-length luciferase counterscreen, luminescence; inhibition, % at 8 µM; actives 77% (n = 6,200); AID 504607;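 active means mean inhibition at 8 µM reaching about 37%, which flags the compound as non-specific, limit read from the data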;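 further: p53-null SaOS-2 cells with luciferase driven by a doxycycline-inducible promoter; compound on cells about two nights before reading with doxycycline added after day one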
Active calls of the source: *; ? = inconclusive; . = no result shown.

SMILES	MPTP inh	Mdm2 MdmX PPI	Beta apoptosis	CSC inhib	Calb FLC	Mdm2 MdmX conf	FLuc counter
Cc1ccc2[nH]c3c(=O)n(CC(=O)NCCCN4CCN(c5ccc(F)cc5)CC4)ncc3c2c1	1.3	69.0*	-0.6	-16.3	6.5	35.9	.
O=C(NCc1ccccc1)c1onc(CSc2ccccc2)c1C(=O)NCC1CC1	1.6	54.5*	73.5	17.4	-1.1	49.6*	81.4*
Cc1cc(C(=O)COC(=O)c2ccccc2O)c(C)n1Cc1cccs1	-0.8	96.9*	7.9	5.4	-10.6	94.2*	21.1
COc1cc2[nH]c(=O)n(CCCCCC(=O)N3CC=C(c4ccccc4)CC3)c(=O)c2cc1OC	7.6	59.1*	-6.4	16.6	3.1	30.2	.
Cc1cccc2cc(CN(C(=O)c3cnccn3)C3CCCCC3)c(Cl)nc12	1.1	84.4*	-4.4	10.8	-2.5	82.6*	36.3*
Nc1ccccc1SC(CC(=O)c1ccccc1)c1ccccc1 (stereo unspecified)	0.7	.	.	.	.	.	.
CCOc1cc(Br)c(Br)c(C=Nc2ccc(NC(C)=O)cc2)c1O	-0.3	67.9*	-3.5	-0.7	2.2	76.4*	33.1
Cn1nccc1-c1ccc(C(=O)NCc2ccc(Cl)cc2)c2occc12	0.2	.	.	.	.	.	.
Nc1nc(F)nc2c1ncn2[C@@H]1O[C@H](CO)[C@@H](O)[C@H]1O	-1.7	98.6*	94.3*	59.2	.	100.0*	2.8
COc1ccc(/C=N/Nc2cc(C)nc3c(C)cccc23)cc1	21.0	97.4*	47.3	26.9	-19.9	56.0*	76.8*
COc1ccccc1C1CC(=O)Nc2cc(C)c(C)cc21 (stereo unspecified)	1.2	60.2*	6.1	39.4	14.1	55.3*	59.5*
COc1cccc(CN2CCC(N(CCc3ccccc3)Cc3ccccc3)CC2)c1OC	4.5	60.8*	113.3*	76.8*	-19.4	28.1	.
Cc1cc(C)c2c(N)c(C(=O)Nc3ncc(C)s3)sc2n1	-0.3	78.8*	14.0	.	.	81.1*	54.8*
COc1ccc(C(=O)NC2CCCc3c2cnn3-c2cccc(C)c2C)o1 (stereo unspecified)	3.1	73.7*	14.5	15.0	-0.7	48.4*	46.0*
O=C(O)COc1ccc(/C=N/NC(=O)Cc2ccc(Cl)cc2)cc1	1.9	25.7	-6.2	-9.6	-3.6	.	.
Cc1cccc2c(=O)c(C(=O)NCCc3ccccc3)c[nH]c12	0.0	17.5	11.7	31.5	2.2	.	.
Cc1cccc(C(O)(C(=O)NNc2ccc3ccccc3n2)c2cccc(C)c2)c1	6.2	53.2*	2.2	.	-4.0	31.1	.
COc1ccc(/C=C/C(=O)NC(=S)NNC(=O)c2cccs2)cc1	6.3	54.0*	14.5	12.0	-0.3	53.0*	73.0*
Cc1ncc(CO)c(CO)c1OCC(O)CN1CCN(c2ccc(F)cc2)CC1 (stereo unspecified)	-1.7	.	.	.	.	.	.
CCNC(=S)NNC(=O)c1cc(-c2cccc(OCC)c2)nc2ccccc12	-0.1	3.1	27.4	-2.5	12.5	.	.
Cc1onc(-c2ccccc2Cl)c1C(=O)OCC(=O)N1CCCCC1	-0.2	-11.9	-0.8	-16.3	.	.	.
COC(=O)[C@@]1(Cc2ccc(F)cc2)[C@H]2c3cc(C(=O)N(C)C)n(CCc4c[nH]c5ccc(O)cc45)c3C[C@H]2CN1C(=O)c1ccccc1	-1.6	.	.	.	.	.	.
Cc1ccc(C(=O)NC2CCN(CC(=O)NC3CCC(C)CC3)CC2)cc1 (stereo unspecified)	0.5	-16.2	.	-9.1	4.8	.	.
COc1ccc(-c2cc(=O)oc3cc(OC(C)C(=O)NC4CC4)ccc23)cc1 (stereo unspecified)	1.3	44.7	-4.9	-2.7	7.0	.	.
CC(C)N1CC(=O)N2CSCC2C1=O (stereo unspecified)	0.0	.	.	.	.	.	.
SMILES	MPTP inh	Mdm2 MdmX PPI	Beta apoptosis	CSC inhib	Calb FLC	Mdm2 MdmX conf	FLuc counter
COc1ccc(/C=N/NC(=O)c2cccc(Br)c2)cc1Cn1cc(Cl)cn1	3.8	59.7*	1.2	.	4.1	49.7*	67.1*
COc1ccc(-c2ccc(C(=O)Nc3cc(OC)c(OC)c(OC)c3)c3occc23)c(C)c1	1.8	.	.	.	.	.	.
C=CCNC(=S)N/N=C/c1ccc(-c2ccc(Cl)cc2Cl)o1	9.5	6.6	21.6	39.3	20.5	.	.
CCOC(=O)c1nnn2c1nc(SCC(C)=O)c1ccccc12	1.0	-14.5	6.6	-10.3	1.9	.	.
COc1ccc(COC(=O)CNC(=O)C2CCCCC2)cc1F	-1.2	-12.4	-2.7	-10.8	.	.	.
CC(C)NC(=O)CN1C(=O)c2ccccc2S1(=O)=O	1.6	-14.5	-3.6	-8.1	-1.5	.	.
O=C1C=C(Nc2ccccc2C(=O)O)c2ccccc2C1=O	9.8	-14.2	7.7	51.8	41.5	.	.
COc1ccc(/C=C2\SC(=S)N(CCC(=O)NCCc3ccc(O)cc3)C2=O)cc1	0.3	78.6*	-9.9	-5.0	3.7	71.1*	27.4
Cc1ccc(SC(c2ccccc2)C(Cn2cncn2)C(=O)c2ccccc2)cc1 (stereo unspecified)	0.4	60.3*	-12.2	-9.0	-3.7	22.6	.
CCOC(=O)c1nnn2c1nc(Nc1cccc(C(F)(F)F)c1)c1ccccc12	40.5	82.1*	57.6	9.8	-2.9	30.5	.
Cc1nc2sc(C(N)=O)c(N)c2c2c1CCCC2	0.7	87.0*	-6.7	5.3	27.2	88.7*	49.0*
COc1ccc(-c2oc3ccc(-c4ccc(OC)nc4)cc3c2C#CC2(O)CCCCC2)cc1	0.2	64.0*	13.9	.	1.7	30.8	.
CN(CCO)c1cc(Sc2nc3ccccc3s2)c2nonc2c1[N+](=O)[O-]	3.0	96.6*	55.9	103.4*	?	97.2*	1.9
CC(Sc1nnc(C(C)Oc2ccccc2F)o1)C(=O)NCc1ccc2c(c1)OCO2 (stereo unspecified)	-0.9	-21.1	0.3	.	.	.	.
CCOC(=O)c1c(NC(=O)COc2ccccc2F)sc2c1CC(C)(C)NC2(C)C	0.3	83.5*	.	45.0	7.6	71.8*	63.3*
Cc1cccn2c(=O)c(C=NCc3ccco3)c(Nc3ccc(SC(F)F)cc3)nc12	-1.0	55.7*	24.8	-2.8	0.2	5.2	.
CSc1ccccc1NC(=O)C1CCCN(S(C)(=O)=O)C1 (stereo unspecified)	0.5	2.6	1.4	-13.5	-1.7	.	.
CCN1C(=O)[C@H]2[C@@H](c3ccc(C)cc3)N3C(=O)N(c4ccc(C(F)(F)F)cc4)C(=O)[C@@]3(Cc3ccccc3)[C@H]2C1=O	0.6	34.4	0.5	-10.4	-2.7	.	.
Cc1[nH]c2ccc(C(=O)N3CCN(c4cccc(Cl)c4)CC3)cc2c1C	0.7	50.6*	-0.1	64.8	.	56.5*	55.8*
CCCOc1ccc(C(=O)Nc2nc(C)c(Cc3ccc4c(c3)OCO4)s2)cc1	-3.3	47.9	33.4	49.5	8.9	.	.
Fc1ccc(NC(=S)NN=Cc2ccccc2Cl)cc1	2.0	.	.	.	.	.	.

Screening results as filed in PubChem BioAssay.
